sEH inh: soluble epoxide hydrolase inhibitors, primary screen, biochemical, human sEH | recombinant human sEH enzymatic activity assay | 0.34% of 91,000 active | inhibition, % at 2 µM; in the data active = inhibition above about 80%
CYP2C9 inh: blockers of cytochrome P450 2C9 activity – biochemical, luminescence, ADME assay, primary screen; CYP2C9 Supersomes, luciferin-H conversion; inhibition, % at 5 µM; 20% of 96,000 active; P11712;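 active = blocking of liver enzyme CYP2C9 beyond about 50% at 5 µM, limit read from the data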
CYP2C9 activ: human CYP2C9 activators, primary screen, biochemical, luminescence. AID 1024, 2008. recombinant CYP2C9, luciferin-H conversion; active compounds read high; factor 1 = untreated enzyme, 0 = blocked. 1.4% of 96,000 active. activation factor at 5 µM;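 active = activation factor of 2 or more for CYP2C9 at a 5 µM dose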;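 also: 0 = sulfaphenazole-blocked wells and 1 = vehicle-only wells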
sEH activator: soluble epoxide hydrolase activators, primary screen, biochemical, human sEH; activation, % at 2 µM; purified human sEH enzymatic activity, activator screen; Bifunctional epoxide hydrolase 2 (Homo sapiens), P34913; AID 717, 2007; 0.04% of 91,000 active; in the data active = activation above about 37%
CYP2C19 act: human CYP2C19 activators, primary screen, biochemical, luminescence | Cytochrome P450 2C19 (Homo sapiens), P33261 | recombinant CYP2C19, luciferin-H EGE luminescence; active compounds read high; 0 = fully inhibited enzyme, 1 = untreated enzyme | activation factor at 5 µM | 96,000 tested, under 10 active | AID 1025, 2008;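 active = activation factor of at least 2 at 5 µM in the primary screen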;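 also: 0 = wells with 2.5 mM tranylcypromine and 1 = vehicle-only wells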
Target sequence (P33261 whole entry, looked up): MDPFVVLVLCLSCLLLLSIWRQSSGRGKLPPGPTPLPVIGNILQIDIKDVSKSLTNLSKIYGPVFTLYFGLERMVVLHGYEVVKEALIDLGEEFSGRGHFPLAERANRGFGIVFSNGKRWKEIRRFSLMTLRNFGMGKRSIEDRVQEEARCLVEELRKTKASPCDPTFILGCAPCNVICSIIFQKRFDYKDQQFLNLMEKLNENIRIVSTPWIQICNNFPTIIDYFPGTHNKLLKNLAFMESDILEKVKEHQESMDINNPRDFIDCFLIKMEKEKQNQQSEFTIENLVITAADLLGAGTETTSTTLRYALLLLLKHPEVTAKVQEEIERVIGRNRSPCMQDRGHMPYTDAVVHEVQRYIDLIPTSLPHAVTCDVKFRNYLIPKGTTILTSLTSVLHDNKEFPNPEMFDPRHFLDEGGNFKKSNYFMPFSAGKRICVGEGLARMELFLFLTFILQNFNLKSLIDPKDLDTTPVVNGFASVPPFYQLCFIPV
CYP2C19 inh: blockers of cytochrome P450 2C19 activity – biochemical, luminescence, ADME assay, primary screen; P33261; CYP2C19 Supersomes, luciferin-H EGE luminescence, 30 min; inhibition, % at 5 µM; 21% of 96,000 active; AID 778, 2007;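 active = CYP2C19 inhibition above a set limit at 5 µM in the primary screen, cut at about 50% in these data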;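 also: plate controls were negative control wells for no effect and 2.5 mM tranylcypromine positive control for full effect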
* hit, by the source's call; . = no result given. The list is not random: actives were taken first. Their share in the collection is about 27%.

SMILES	sEH inh	CYP2C9 inh	CYP2C9 activ	sEH activator	CYP2C19 act	CYP2C19 inh
CCOC(=O)c1c(NC(=O)CSc2ncn[nH]2)sc(C)c1C	-4	85*	0.1	3	0.3	73*
COCCn1nnnc1C(c1ccc(OC)c(OC)c1)N1CCN(c2nc3ccccc3s2)CC1 (stereo unspecified)	9	69*	0.3	-10	1	0
Cc1cc(C)n(S(=O)(=O)c2ccc(C(C)(C)C)cc2)n1	-5	36	0.6	8	0.2	76*
COc1cc2c(cc1OC)C(c1cccc([N+](=O)[O-])c1)N(C(=O)c1ccc(F)cc1)CC2 (stereo unspecified)	-2	65*	0.3	5	0.2	81*
CCOC(=O)Cn1cc(C=O)c2ccccc21	-19	-13	1.1	16	1	-2
O=C(COC(=O)c1n[nH]c2ccccc12)NC(=O)NC12CC3CC(CC(C3)C1)C2	14	-1	1	-15	0.9	8
O=C(CC(Sc1ccccc1)c1cccs1)c1ccco1 (stereo unspecified)	-15	95*	0.1	15	0	100*
CCCOc1c(OC)cccc1C1CC(=O)Nc2cc3c(cc21)OCCO3 (stereo unspecified)	13	68*	0.3	-13	0.6	44
Cc1[nH]c2ccccc2c1CCC(N)=O	.	-211	3.1*	.	0.5	53*
Cc1cccc(N2CCN(C(=O)c3cc4c(=O)n(C)c5ccccc5c4n3C)CC2C)c1 (stereo unspecified)	.	94*	0.1	.	0	99*
CC(=O)N(CC1CCCO1)c1nnc(-c2cnccn2)s1 (stereo unspecified)	-5	-3	1	7	1	1
COc1ccccc1CN1CCN(S(=O)(=O)c2ccccc2)CC1	9	63*	0.4	-11	0.4	62*
CSc1nc2c(c(=O)[nH]1)C(c1cccs1)C1=C(CCCC1=O)N2 (stereo unspecified)	.	20	0.8	.	1	3
COc1ccc(N2CCN(C(CNC(=O)c3cccc(Cl)c3)c3cccnc3)CC2)cc1 (stereo unspecified)	28	56*	0.4	-29	0.7	34
O=C(O)CCCC(=O)N1CCc2cc(S(=O)(=O)N3CCc4ccccc43)ccc21	-3	8	0.9	3	1.2	-20
COc1ccc(Nc2nc(C)cc(C)c2C(N)=O)c(OC)c1	6	2	1	-5	0.9	15
O=C(CCCSc1nc2ccccc2[nH]1)Nc1nnc(-c2ccccc2)o1	-2	52*	0.5	4	0.6	42
CCN(c1ccc(NC(=O)COC(=O)c2ccc3ccccc3n2)cc1)C(C)C	10	15	0.9	-7	0.8	19
Cc1ccc2ncccc2c1NS(=O)(=O)c1ccccc1	-12	35	0.6	12	0.4	57*
COc1ccc(C(=O)Nc2nccs2)cc1OC	.	9	0.9	.	1.1	-7
Cc1cccc(C)c1-n1nnnc1S(=O)(=O)Cc1ccccc1Cl	-3	83*	0.2	3	0.6	42
COc1cccc(-c2noc(-c3cccs3)n2)c1	-6	13	0.9	7	0.9	5
Nc1ccc(-n2ccnc2)cc1	-3	52*	0.5	4	0.4	58*
CC(=O)N1N=C(c2ccncc2)OC12CCCCC2	-12	55*	0.4	16	0.1	88*
Cc1cccc2cc(CN(CC3CCCO3)C(=O)c3ccncc3)c(=O)[nH]c12 (stereo unspecified)	.	83*	0.2	.	0.1	89*
SMILES	sEH inh	CYP2C9 inh	CYP2C9 activ	sEH activator	CYP2C19 act	CYP2C19 inh
CC(C)(C)C(=O)NCCCc1nc2ccccc2n1CCCOc1ccc(Cl)cc1	-2	84*	0.2	2	0.6	42
CCC(Oc1ccccc1)C(=O)Nc1cc(C)on1 (stereo unspecified)	0	46	0.5	0	0.6	36
COc1ccc(CN2CCN(c3ccccn3)CC2)cc1OCc1ccccc1	.	38	0.6	.	0.5	47
Cc1ccc(Cn2cnc3c(nnn3Cc3ccc(Cl)cc3)c2=O)cc1	-6	18	0.8	6	0.8	21
Nn1c(SCc2cn3ccsc3n2)nnc1-c1ccncc1	.	8	0.9	.	0.4	65*
Cc1cc(C)c(S(=O)(=O)N(CC(=O)N2CCOCC2)C2CCCCC2)c(C)c1	0	75*	0.3	4	0.6	37
CCCc1[nH]c(=O)c(C#N)c2c1CCCC2	-4	14	0.9	5	1	-1
C/C(N)=C(/C#N)C(=O)COC(=O)CSc1ccccc1	0	40	0.6	-1	0.5	48
CCOC(=O)CNc1nc(-c2ccncc2)nc2ccccc12	-8	58*	0.4	11	0.5	48
COc1ccc(OC)c(NC(=O)C2C3CC4OC(=O)C2C4C3)c1 (stereo unspecified)	2	.	.	-1	.	.
CC(C)(C)c1ccc(NC(=O)COc2ccc(-n3ccnc3)cc2)cc1	6	99*	0	-7	0	99*
COc1c2ccc(C(=O)NCCCCc3ccccc3)cc2nn1C	5	4	1	-4	0.9	11
CCOCCCNS(=O)(=O)c1ccc(Br)cc1	-16	-35	1.3	18	0.1	90*
CS(=O)c1ccccc1COC(=O)Nc1ccc(Cl)cc1 (stereo unspecified)	4	46	0.5	-3	0.1	95*
COc1ccc(CNc2nc(NCc3ccc(OC)c(OC)c3)n(C(=O)c3cccs3)n2)cc1OC	-6	71*	0.3	6	0.7	27
COc1cc(/C=C(/NC(=O)c2ccccc2Cl)C(=O)O)cc(OC)c1OC	-7	-7	1.1	7	1.1	-7
CCOC(=O)c1ccc(S(=O)(=O)NC2CCCCCCC2)n1C	16	85*	0.1	-11	0.5	53*
COc1cccc(C(=O)NCC2CCN(c3ccc(S(=O)(=O)N4CCOCC4)cc3)CC2)c1	46	55*	0.4	-47	0.4	56*
CCOC(=O)c1c(NC(=O)c2csc(C)c2)sc(C(C)=O)c1C	-2	.	.	6	.	.
Cc1cc(=O)oc2c1c(C)nn2-c1ccc(C(=O)OC(C)C)cc1	.	24	0.8	.	0.9	14
c1ccc(NCCCNc2ccccc2)cc1	5	86*	0.1	0	0	98*
CCN(CC)c1ccc(SS(=O)(=O)O)cc1	5	-9	1.1	-5	1.1	-12
CCN(CC)CCNC(=O)C1c2ccccc2C(=O)N(CCOC)C1c1ccc(F)cc1 (stereo unspecified)	8	-29	1.3	-5	1.3	-33
O=C(CCCCCn1c(=O)[nH]c2ccsc2c1=O)N1CCN(C2CCCCC2)CC1	-14	72*	0.3	19	0.4	56*

From PubChem
